Screening data deposited in PubChem BioAssay by National Center for Advancing Translational Sciences (NCATS).
LmPK inhibitor: LmPK (Leishmania mexicana) enzyme inhibition; 290,000 compounds, 0.37% hits; AID 1721; purified LmPK, Kinase-Glo ATP luminescence, 1 h; Q27686; Potency, µM (highest dose often 57.5 µM), inactives show at the highest dose activity change, negative = inhibition, hits mostly inhibitors; further: potency means the concentration at half of the fitted maximal effect; on the % scale 0 is the no-effect control and ±100 the full control effect
Target sequence (Q27686 whole entry, looked up): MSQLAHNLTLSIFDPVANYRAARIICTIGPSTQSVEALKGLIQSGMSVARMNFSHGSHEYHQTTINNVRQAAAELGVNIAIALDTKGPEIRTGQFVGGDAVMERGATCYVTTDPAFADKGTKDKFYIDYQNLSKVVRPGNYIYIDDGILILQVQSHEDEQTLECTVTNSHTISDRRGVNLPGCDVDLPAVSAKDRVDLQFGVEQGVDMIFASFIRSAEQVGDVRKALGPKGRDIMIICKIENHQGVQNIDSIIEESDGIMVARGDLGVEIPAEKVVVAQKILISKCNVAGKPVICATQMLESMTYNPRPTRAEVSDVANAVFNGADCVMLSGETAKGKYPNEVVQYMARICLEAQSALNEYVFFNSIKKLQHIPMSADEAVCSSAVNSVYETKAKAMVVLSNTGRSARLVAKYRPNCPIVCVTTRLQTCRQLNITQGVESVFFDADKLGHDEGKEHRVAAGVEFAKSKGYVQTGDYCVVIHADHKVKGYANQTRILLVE
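Purified LmPK (0.1 nM) converted ADP (0.1 mM) to ATP with PEP (0.5 mM) in imidazole buffer pH 7.2 with KCl and MgCl2, 1 h at room temperature. ATP was read by Kinase-Glo luminescence; data normalized to uninhibited and no-enzyme controls.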
Giardia FBPA inh: inhibitors of Giardia lamblia fructose-1,6-bisphosphate aldolase | A8B2U2 | purified Giardia FBPA | 290,000 compounds, 0.71% hits | Potency, µM (top dose mostly 59.6 µM), without a hit: at the top dose activity, negative = inhibition, actives largely listed as inhibitors; further: potency means the concentration at half of the fitted maximal effect; on the % scale 0 is the no-effect control and ±100 the full control effect; nearly all actives have a fitted effect of over 55% in size
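Giardia FBPA (40 nM reagent) was preincubated 10 min at RT with compound (up to 57.5 uM final), then substrate plus GAPDH/TPI/NAD/arsenate coupling system with diaphorase/resazurin was added; resorufin fluorescence (525/598 nm) was read after 20 min.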
TbPYK inhibitor: inhibitors of Trypanosoma brucei pyruvate kinase. 410,000 compounds, 0.12% hits. TbPYK enzyme, Kinase-Glo Plus ATP luminescence, 45 min. Potency, µM (series often up to 76.8 µM), for the others: top-dose activity, negative = inhibition, usual class: inhibitors. Q57TT1; further: potency means the concentration at half of the fitted maximal effect; on the % scale 0 is the no-effect control and ±100 the full control effect; nearly all actives have a fitted effect of over 50% in size
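Screened from lowest to highest concentration, compounds were pinned into TbPYK/substrate mixtures, and ADP (130 uM final) was added. Plates sat at room temperature for 45 min prior to Kinase-Glo Plus detection by luminescence.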
Cycloheximide cs: counter-screen hit for Shiga toxin inhibitors, cycloheximide. cell reporter, cycloheximide protein synthesis inhibition counterscreen. max response, %. 300,000 compounds, 12% hits. AID 2314; in the data active means max response mostly above about 13%, no sharp cut-off; inactive means mostly below about 14%; further: read at 38.3 µM for the half of the compounds with a filed dose; 0% is about no effect
Sm TGR inh: blocks Schistosoma mansoni thioredoxin glutathione reductase | 360,000 compounds, 3% hits | Potency, µM (doses to about 114 µM), for inactives: at the highest dose activity change, negative = inhibition, hits mostly inhibitors | purified TGR, DTNB reduction, TNB absorbance 405 nm; further: potency means the concentration at half of the fitted maximal effect; on the % scale 0 is the no-effect control and ±100 the full control effect; nearly all actives have a fitted effect of over 60% in size
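First, TGR (20 nM dispensed) and NADPH were mixed with compound. Second, a 15 min room-temperature incubation followed. Third, further NADPH and then DTNB were added to start the reaction. Finally, TNB absorbance was monitored kinetically.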
Shiga inhibitor: inhibitors of Shiga toxin in Vero cells | 290,000 compounds, 9.2% hits | inhibition, % at 38.7 µM | AID 2315 | Vero cells, Shiga toxin protein synthesis inhibition reporter; in the data active means inhibition mostly above about 28%, no sharp cut-off; inactive means mostly below about 43%; further: 0% is about no effect
* marks the source's active call; other numbers are inactive results; ? = inconclusive; . = not tested or not shown; + = active, no number; [ ] = dose if it differs, or a comment. The full list was thinned out, with hits kept by preference. Unless noted, the call rests on the fitted dose curve; in most records, active means well fitted curve in the direction sought with a large enough effect; inconclusive means small, poorly fitted or top-dose-only effect, or another doubt; inactive means no such curve, though single readings can be large; an effect the other way counts as inactive or inconclusive.

SMILES	LmPK inhibitor	Giardia FBPA inh	TbPYK inhibitor	Cycloheximide cs	Sm TGR inh	Shiga inhibitor
CCOc1ccc(-c2noc(-c3cccnc3)n2)cc1OCC	1%	-5%	1%	1	8%	12
CCN(CC)c1cc(Oc2ccccc2)ncn1	-5%	-3%	0%	19*	-3%	73*
COC(=O)c1ccc(NC(=O)CN(c2ccc(OC)cc2)S(C)(=O)=O)cc1	3%	0%	-16%	53*	-12%	63*
CC[C@H](C)[C@H](NC(=O)[C@H](CC(C)C)NC(=O)[C@@H](N)CO)C(=O)NCC(=O)N[C@@H](CCCCN)C(=O)N[C@H](C(=O)O)C(C)C	.	3%	.	-4	.	12
CNc1ncncc1-c1ccccc1OC	.	-8%	.	.	.	.
CCn1cc(Br)c(C(=O)Nc2cccc(SC)c2)n1	0%	-1%	0%	32*	0%	+
CC1CCC2(CC1)NC(=O)N(CC(=O)Nc1ccc3c(c1)OCCCO3)C2=O (stereo not given)	.	.	2%	.	-3%	.
O=C(Nc1cccc(F)c1)N1CCCCCC1	-7%	4%	10%	-1	14%	15
Cc1ccc(S(=O)(=O)N2CCC[C@H]2C(=O)OCC(=O)N2CCc3ccccc32)cc1	.	.	25%	.	.	.
Cc1c(Br)c([N+](=O)[O-])nn1CCCC(=O)Nc1sc2c(c1C#N)CCC2	7%	-8%	?	-4	-8%	-6
COc1ccccc1C(=O)COC(=O)Cc1n[nH]c(=O)c2ccccc12	.	.	-12%	.	8%	.
COc1cc(C)cc(CN2CC=C(c3ccccc3)CC2)c1O	2%	-19%	-7%	0	-29%	24
CCn1ncc(Br)c1C(=O)Nc1ccc(F)cc1F	7%	-1%	-3%	4	3%	5
COc1ccccc1OCCC(=O)NNC(=O)c1ccccc1F	.	.	1%	.	-9%	.
Cc1ccc(C)n1-n1c(C)nc2scc(-c3ccccc3)c2c1=O	-1%	-3%	2%	0	2%	32
CN(C)c1ncc2nc(-c3ccccc3)c(=O)n(Cc3ccc(F)cc3)c2n1	.	0%	.	.	.	.
Cc1nc2ccc(NC(=S)N3CCCC3)cc2nc1C	0%	?	-6%	4	-2%	18
S=C(c1c[nH]c2ccccc12)N1CCOCC1	2%	-8%	-16%	-1	.	-4
Cc1noc(C)c1-c1ccc2ncnc(NCc3ccc(-c4ccccc4)cc3)c2c1	.	-2%	.	38*	.	48*
COc1ccccc1N1CCN(C(=O)c2cc(-c3ccc(C)cc3)on2)CC1	-11%	-17%	2%	19*	-6%	55*
CC(=NNC(=O)CSc1nc2ccccc2o1)c1ccco1	.	.	-7%	.	.	.
O=C(COc1ccccc1Cl)OCc1cc(=O)n2nc(-c3cccs3)sc2n1	.	.	5%	.	1%	.
Cc1ccc(C(=O)CNc2ccc(Cl)cc2)cc1	-6%	3%	-7%	42*	-10%	86*
c1ccc2nc(SCc3cn4ccccc4n3)cnc2c1	-4%	-6%	-8%	40*	4%	64*
COc1ccccc1-c1nc(S(=O)(=O)c2ccccc2)c(N2CCCCC2)o1	6%	-9%	2%	-3	0.79µM*	23
SMILES	LmPK inhibitor	Giardia FBPA inh	TbPYK inhibitor	Cycloheximide cs	Sm TGR inh	Shiga inhibitor
CC(=O)Oc1ccc(NC(=O)Cc2ccccc2)cc1	-19%	-1%	-1%	-2	-9%	14
CC1CCN(CC(=O)NNC(=O)c2cccc(Br)c2)CC1	-6%	.	0%	-3	4%	-5
COc1cccc(-c2nnc3n2N=C(c2ccc(OC)cc2OC)CS3)c1	.	1%	.	12	.	-5
Cc1ccc(C(=O)c2ccccc2C(=O)OCC(=O)N2C(C)CCCC2C)cc1 (stereo not given)	.	.	-6%	.	-2%	.
COc1c(C)cccc1C(=O)Nc1ccc(CN2CCCCC2)cc1	-2%	2%	.	37*	-24%	56
Fc1ccc(N2CCN(C3=Nc4cccc5cccc3c45)CC2)cc1	3%	-8%	-3%	24*	-15%	74*
COc1ccc(CCn2c(S)nc3ccccc3c2=O)cc1	-3%	11%	2%	30*	-19%	41*
O=c1n(Cc2ccc(Cl)cc2)c2ccccc2c2nc(-c3ccccc3)nn12	.	.	5%	.	-7%	.
COc1ccc(Cl)cc1NC(=O)CN1C(=O)CCS(=O)(=O)c2ccccc21	-5%	-20%	1%	0	50µM*	7
COc1ccc(OC)c(Cc2nnc(CCC(=O)NCc3ccc(C)s3)o2)c1	6%	-10%	7%	7	-8%	-6
C(=N\n1cnnc1)/c1ccc(OCc2ccccc2)cc1	-6%	-12%	-5%	24*	3%	62
CCCN1CCOC(CC(=O)Nc2ccc([N+](=O)[O-])cc2)C1=O (stereo not given)	0%	0%	5%	-2	28µM*	26
Oc1ccc(/C=C\c2cc(O)cc(O)c2)cc1	.	6%	-12%[33.2 µM]	.	.	.
CCOC(=O)/C(=C/c1c[nH]c2ccccc12)NC(C)=O	-2%	-1%	-11%	1	1%	9
CCOc1ccc(-c2c(C)nn3c(C)c(C(=O)Nc4cc(C)cc(C)c4)cnc23)cc1OCC	.	.	0%	.	0%	.
CC(C)(C)n1ncc2c(=O)n(CC(=O)Nc3ccc(Cl)cc3)cnc21	4%	11%	3%	1	-1%	-6
O=C1Oc2ccccc2C(=O)C1C(CC(O)c1ccc(-c2ccc(Br)cc2)cc1)c1ccccc1 (stereo not given)	.	.	0%	.	.	.
Cc1ccc(CNC(=O)c2cc3c(=O)n(Cc4ccco4)ccc3nc2C)cc1	.	.	-3%	.	25µM*	.
CCn1cc(CNC(=O)c2ccc3nc(Cc4ccc(OC)cc4)oc3c2)cn1	0%	3%	-7%	20*	-2%	15
CCOC(=O)N1CCN(c2cc(NCCO)c([N+](=O)[O-])c3nonc23)CC1	-8%	-22%	-2%	-3	-4%	15
COc1ccc(C2=Nn3c(nnc3-c3cccc(OC)c3OC)SC2)cc1OC	.	8%	.	5	.	-17
O=C(Nc1ccc2c(c1)OCO2)Nc1cnccn1	0%	-6%	-5%	27*	-3%	58*
COc1ccccc1N1CCN(C(=O)c2cc(-c3ccc(F)cc3)on2)CC1	14%	-4%	2%	-4	12%	4
CC(=O)Nc1ccc(N=Cc2c(O)c(C(=O)Nc3ccccc3)cc3ccccc23)cc1	1%	?	2%	26	-10%	104*
COc1ccc(OC)c(Cc2nnc(CCC(=O)NC(C3CC3)C3CC3)o2)c1	2%	1%	10%	-2	-5%[57.1 µM]	59
N/C(=N\OC(=O)COc1ccc(Cl)cc1)c1cccnc1	-2%	4%	-3%	15*	10%	62*
